Measured values published in the supplement of paper PMC7411054.
Structures can show the parent of a compound that is named as a salt.

Tests used:
Settings in all cases: treatment time: 24 h
[1] = system: A549-ACTB-RAB5A; assay: lowest phenotypically active concentration; higher = less potent
How it was run: (§1)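 Two criteria together defined phenotypic activity: deviation and reproducibility. Deviation meant ≥3 of 4 wells beyond the 95th percentile of Euclidean distances in solvent control wells, and reproducibility meant a median replicate Pearson correlation above the 95th percentile of non-replicates. Wells had been treated for 24 h at 0.3, 1, 3 or 9 µM in fifteen gene-edited A549, HepG2 and WPMY1 reporter lines before live imaging.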

[2] = system: A549-GM130-SQSTM1; assay: as above
How it was run: as §1

[3] = system: A549-TUBA1B-RELA; assay: as above
How it was run: as §1

[4] = system: HepG2-CANX-COX4; assay: as above
How it was run: as §1

[5] = system: WPMY1-ACTB-RAB5A; assay: as above
How it was run: as §1

[6] = system: A549-ACTB-RAB5A; assay: phenotypically active (imaging signature differs from DMSO and reproducible) at any of 0.3-9 uM (binary (1 = active, 0 = inactive)); higher = active
How it was run: as §1

[7] = system: A549-CANX-COX4; assay: as above
How it was run: as §1

[8] = system: A549-GM130-SQSTM1; assay: as above
How it was run: as §1

[9] = system: A549-TP53BP1-CLTA; assay: as above
How it was run: as §1

[10] = system: A549-TUBA1B-RELA; assay: as above
How it was run: as §1

[11] = system: HepG2-ACTB-RAB5A; assay: as above
How it was run: as §1

[12] = system: HepG2-CANX-COX4; assay: as above
How it was run: as §1

[13] = system: HepG2-GM130-SQSTM1; assay: as above
How it was run: as §1

[14] = system: HepG2-TP53BP1-CLTA; assay: as above
How it was run: as §1

[15] = system: HepG2-TUBA1B-RELA; assay: as above
How it was run: as §1

[16] = system: WPMY1-ACTB-RAB5A; assay: as above
How it was run: as §1

[17] = system: WPMY1-CANX-COX4; assay: as above
How it was run: as §1

[18] = system: WPMY1-GM130-SQSTM1; assay: as above
How it was run: as §1

[19] = system: WPMY1-TP53BP1-CLTA; assay: as above
How it was run: as §1

[20] = system: WPMY1-TUBA1B-RELA; assay: as above
How it was run: as §1

Row | SMILES | lowest phenotypically active concentration [1] | lowest phenotypically active concentration [2] | lowest phenotypically active concentration [3] | lowest phenotypically active concentration [4] | lowest phenotypically active concentration [5] | phenotypically active [6] | phenotypically active [7] | phenotypically active [8] | phenotypically active [9] | phenotypically active [10] | phenotypically active [11] | phenotypically active [12] | phenotypically active [13] | phenotypically active [14] | phenotypically active [15] | phenotypically active [16] | phenotypically active [17] | phenotypically active [18] | phenotypically active [19] | phenotypically active [20]
1 | C[C@@]1(CO)[C@H](O)CC[C@@]2(C)[C@H]1CC[C@H]1C[C@@H]3C[C@@]12CC[C@]3(O)CO [Aphidicolin] | ≤ 0.3 µM | ≤ 0.3 µM | ≤ 0.3 µM | ≤ 0.3 µM | ≤ 0.3 µM | 1 (active) | 1 (active) | 1 (active) | 1 (active) | 1 (active) | 1 (active) | 1 (active) | 1 (active) | 1 (active) | 1 (active) | 1 (active) | 1 (active) | 1 (active) | 1 (active) | 1 (active)
2 | CCN1CCN(C(=O)Cc2ccc(Nc3ncc(F)c(Nc4ccc(C(=O)Nc5ccccc5Cl)cc4)n3)cc2)CC1 | 1 µM | 1 µM | 1 µM | 1 µM | 1 µM | 1 (active) | 1 (active) | 1 (active) | 1 (active) | 1 (active) | 1 (active) | 1 (active) | 1 (active) | 1 (active) | 1 (active) | 1 (active) | 0 (inactive) | 0 (inactive) | 1 (active) | 1 (active)
3 | CC[C@H]1CN2CC[C@H]1C[C@@H]2[C@@H](O)c1ccnc2ccc(OC)cc12 [Hydroquinidine HCl] | 9 µM |  | 9 µM | 9 µM | 9 µM | 1 (active) | 0 (inactive) | 0 (inactive) | 0 (inactive) | 1 (active) | 0 (inactive) | 1 (active) | 1 (active) | 0 (inactive) | 0 (inactive) | 1 (active) | 1 (active) | 0 (inactive) | 0 (inactive) | 1 (active)
4 | C[C@@]12C(=O)OC(=O)[C@]1(C)[C@H]1CC[C@@H]2O1 [Cantharidin] | 3 µM | 3 µM |  | 9 µM | 3 µM | 1 (active) | 1 (active) | 1 (active) | 1 (active) | 0 (inactive) | 1 (active) | 1 (active) | 1 (active) | 1 (active) | 1 (active) | 1 (active) | 1 (active) | 1 (active) | 1 (active) | 1 (active)
5 | N#CC(C#N)=NNc1ccc(OC(F)(F)F)cc1 | 9 µM | 3 µM | 3 µM | 9 µM | 3 µM | 1 (active) | 1 (active) | 1 (active) | 1 (active) | 1 (active) | 1 (active) | 1 (active) | 1 (active) | 1 (active) | 1 (active) | 1 (active) | 1 (active) | 1 (active) | 1 (active) | 1 (active)
